According to PubChem BioAssay (NCATS):
Inconclusive results are not listed. Calls of active or inactive are those of the source. Calls follow the shape of the dose curve; as a rule, active = well fitted curve in the direction sought with a large enough effect; inconclusive = small, poorly fitted or top-dose-only effect, or another doubt; inactive = no such curve, though single readings can be large; an effect the other way counts as inactive or inconclusive.

Legend:
[1] = biological target: Metallo-beta-lactamase type 2 (Klebsiella pneumoniae) (UniProt C7C422); experiment: qHTS to identify inhibitors of the New Delhi Metallo-beta-lactamase (NDM): assay validation screen against the NCATS LOPAC Collection (AID 1794843);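 also: nitrocefin turnover by NDM-1 measured as 485 nm absorbance at plateau; series mostly up to about 38 µM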
Sequence of Metallo-beta-lactamase type 2 (Klebsiella pneumoniae) (C7C422 whole entry, looked up): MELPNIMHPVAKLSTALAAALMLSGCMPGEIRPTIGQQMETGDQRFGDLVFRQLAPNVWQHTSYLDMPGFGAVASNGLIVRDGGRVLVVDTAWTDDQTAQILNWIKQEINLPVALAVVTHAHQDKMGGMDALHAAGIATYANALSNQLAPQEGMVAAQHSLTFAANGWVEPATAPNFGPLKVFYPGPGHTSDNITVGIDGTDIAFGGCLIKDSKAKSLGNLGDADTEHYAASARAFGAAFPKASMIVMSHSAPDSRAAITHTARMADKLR
Procedure, shortened: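 Nitrocefin hydrolysis (50 uM substrate stock) by NDM-1, 2 nM final, was followed by 485 nm absorbance after compound preincubation; buffer was 50 mM HEPES pH 7.0, 1 uM ZnSO4, 0.01% Tween20.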

[2] = biological target: Glutathione peroxidase 1 (Homo sapiens) (UniProt P07203); experiment: Primary qHTS Assay for Inhibitors of Recombinant Selenoprotein Glutathione Peroxidase 1 (GPX1) (AID 1845191); also: nearly all actives have a fitted effect of over 65% in size
Sequence of Glutathione peroxidase 1 (Homo sapiens) (P07203 whole entry, looked up): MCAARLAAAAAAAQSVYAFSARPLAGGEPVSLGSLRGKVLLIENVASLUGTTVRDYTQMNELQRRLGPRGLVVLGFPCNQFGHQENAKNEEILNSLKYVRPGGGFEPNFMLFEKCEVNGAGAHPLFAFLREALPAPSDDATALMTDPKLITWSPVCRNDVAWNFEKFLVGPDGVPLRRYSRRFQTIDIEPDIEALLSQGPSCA
Procedure, shortened: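 GR-coupled readout: NADPH consumption tracked by fluorescence, ex 340/em 450 nm, at t=0 and after 15 min at RT. Final mix 10 nM GPX1, 1 mM GSH, 0.5 mM CHP, 0.5 mM NADPH, 100 nM GR, 0.01% BSA, following 30 min enzyme–compound preincubation.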

[3] = biological target: Phospholipid hydroperoxide glutathione peroxidase GPX4 (Homo sapiens) (UniProt P36969); experiment: Primary qHTS Assay for Inhibitors of Recombinant Selenoprotein Glutathione Peroxidase 4 (GPX4) (AID 1845192); also: nearly all actives have a fitted effect of over 65% in size
Sequence of Phospholipid hydroperoxide glutathione peroxidase GPX4 (Homo sapiens) (P36969 whole entry, looked up): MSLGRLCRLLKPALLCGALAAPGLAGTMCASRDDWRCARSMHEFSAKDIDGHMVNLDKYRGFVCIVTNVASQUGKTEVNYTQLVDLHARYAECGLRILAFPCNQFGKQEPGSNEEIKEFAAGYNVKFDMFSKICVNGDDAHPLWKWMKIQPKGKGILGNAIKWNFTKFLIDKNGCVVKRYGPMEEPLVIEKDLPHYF
Procedure, shortened: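 Steps: GPX4 plus compound, 30 min RT; add GR/GSH/NADPH master mix; start with cumene hydroperoxide; read 340/450 nm fluorescence at 0 and 15 min. Finals were 200 nM GPX4, 1 mM GSH, 0.5 mM CHP, 0.5 mM NADPH, 100 nM GR.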

Measured: Potency

O=c1oc(Cl)c(Cl)c2ccccc12
inactive: all assays above

CC(=O)[C@H]1CCC2C3CC=C4C[C@@H](OS(=O)(=O)O)CC[C@]4(C)C3CC[C@@]21C (some centres undefined)
inactive: all assays above

CCOC(=O)C12CC1/C(=N/O)c1ccccc1O2 (centres undefined)
inactive: all assays above

O=c1[nH]c(=O)c2nc3ccccc3nc2[nH]1
inactive: all assays above

CCCCCCCC/C=C\CCCCCCCC(=O)NCCc1ccc(O)c(O)c1
inactive: all assays above

[Li+]
inactive: all assays above

CN(CC[C@@H](Oc1ccc(C(F)(F)F)cc1)c1ccccc1)CC(=O)O
inactive: all assays above

Cc1ccc2c(c1)C(N1CCN(C)CC1)=Nc1cccnc1N2
inactive: all assays above

COc1ccc2c(c1)CCC1C2CC[C@@]2(C)C1CC[C@@H]2NCCCCCCN1C(=O)C=CC1=O (some centres undefined)
inactive: all assays above

CN1Cc2sccc2C(c2ccc(O)c(O)c2)C1 (centres undefined)
inactive: all assays above

C=CCn1c(=O)c2c(nc(-c3ccc(S(=O)(=O)O)cc3)n2C)n(C)c1=O
inactive: all assays above

N[C@@H](CS(=O)O)C(=O)O
inactive: all assays above

COC(=O)C1=C(C)NC(C)=C([N+](=O)[O-])C1c1ccccc1C(F)(F)F (centres undefined)
inactive: all assays above

COc1ccc(-c2ccc(N)[n+](CCCC(=O)O)n2)cc1
inactive: all assays above

Cc1nc2c(OCc3ccccc3)cccn2c1CC#N
inactive: all assays above

CC(/C=C/c1cccc(Oc2ccc(F)cc2)c1)N(O)C(N)=O (centres undefined)
inactive: all assays above

CC[N+](CC)(CC)CC(=O)Nc1c(C)cccc1C
inactive: all assays above

CC(C)NC[C@H](O)COc1ccc(CC(N)=O)cc1
inactive: all assays above

S=C(S)N1CCCC1
inactive: all assays above

CCCCCCN(CCCCCC)C(=O)Cc1c(-c2ccc(F)cc2)[nH]c2ccccc12
inactive: all assays above

C=C1C[C@@]23CC[C@H]4[C@@](C)(CCC[C@@]4(C)C(=O)O)[C@@H]2CC[C@]1(O)C3
inactive: all assays above

CC(=O)O[C@H]1CC2(C)[C@@H](C[C@@H](O)[C@H]3[C@@]4(C)CC[C@@H](O)[C@@H](C)[C@@H]4CC[C@@]32C)C1=C(CCC=C(C)C)C(=O)O (some centres undefined)
inactive: all assays above

COc1ccccc1N1CCN(CCCCNC(=O)c2ccc3ccccc3c2)CC1
inactive: all assays above

COC(=O)[C@H](NC(=O)c1cc(-c2ccccc2)nc2ccccc12)c1ccccc1
inactive: all assays above

COc1cc([C@@H]2c3cc4c(cc3[C@H](O)C3COC(=O)[C@@H]32)OCO4)cc(OC)c1OC (some centres undefined)
inactive: all assays above

O=C1NC(=O)c2cc(Nc3ccccc3)c(Nc3ccccc3)cc21
inactive: all assays above

CC(=O)SC1CC2=CC(=O)CC[C@]2(C)C2CC[C@@]3(C)C(CC[C@@]34CCC(=O)O4)C12 (some centres undefined)
inactive: all assays above

CC(=O)NNC(=O)N1Cc2ccccc2Oc2ccc(Cl)cc21
inactive: all assays above

N[C@@H](CCCC(=O)O)C(=O)O
inactive: all assays above

N#Cc1cc([N+](=O)[O-])c2sc(C(N)=O)[n+]([O-])c2c1
inactive: all assays above

O=C1C2C=CC=CC2=NC(=S)N1CCN1CCC(=C(c2ccc(F)cc2)c2ccc(F)cc2)CC1 (centres undefined)
inactive: all assays above

Cc1nc(N=Nc2ccc(C(=O)O)cc2)c(COP(=O)(O)O)c(C=O)c1O
inactive: all assays above

OC[C@H]1O[C@H](n2cnc3c(N[C@H]4CCC[C@@H]4O)ncnc32)[C@H](O)[C@@H]1O
inactive: all assays above

N#C/C(=C\c1ccc(O)c(O)c1)C(=O)NCCCNC(=O)/C(C#N)=C/c1ccc(O)c(O)c1
inactive: all assays above

Cc1cccc(C)c1OCC(N)C(C)C (centres undefined)
inactive: all assays above

Nc1nc2c(cnn2CCc2ccccc2)c2nc(-c3ccco3)nn12
inactive: all assays above

Cn1ccnc1
inactive: all assays above

CC(C)C[C@H](NC(=O)C1OC1C(=O)O)C(=O)NCCCCN=C(N)N (some centres undefined)
inactive: all assays above
